In all, about 59,000 sequences were measured (the read-out: median about -0.00055, lowest 2% from about -2 on). The sample as a whole holds a higher share of the lowest values than the screen did.

The nature of this test: Identification of proteins required for the processing of the EWS-FLI1 nascent transcript.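 Further: robust z of luciferase light less the median z of siRNAs with the same seed.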 As to conditions: TC32 Ewing sarcoma NR0B1-luc vs CMV-luc (EWS-FLI1 target promoter against control promoter), 48 h; screened at 20 nM (by protocol). In outline:
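Genome-wide siRNA screen (Ambion v4.1, three siRNAs per gene, 20 nM final, RNAiMax) in Ewing sarcoma TC32 cells carrying NR0B1-promoter or CMV-promoter luciferase; OneGlo luciferase read 48 h post-transfection. Data normalized, z-score-MAD transformed and seed-adjusted.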
Consider UGAACAUUGAGUAACGAAC against ORAOV1, for which the seed-corrected z-score was 0.0373. With UUAGAUUGCACAAUCCUGU against DMRTC1 the figure was 0.235; with AAUGUACAAGUGGUCAUUC against MAGED2, -2.83; with UAGAUGUCUGGAGCCCAUC against LYPD6, -0.74.

Sequence UCACCUACUUCGAUCUUCC against MECOM had a seed-corrected z-score of -0.295. Turning to UCAUAGAAGAGGUCUGUCU against PHF5A, the seed-corrected z-score is -2.2.

The sequence AACAGCUCUCUGGUAAGCG against RPS23P8 gave a seed-corrected z-score of -0.758. With UCUGUCUUCCCAUAGGAUG against LOC440040 the figure was -2.05. With UUAUCUGUGAGAGCAAUUA against LOC728752 the figure was -1.23; with UUCUUAGACACGUAGUACC against KAT2B, 0.834; with UUUGGAACUGGUCAUGUGU against RPL29P30, -3.1. ACACCAGUGAUUACUGUGC against FLJ44635 returned a seed-corrected z-score of -0.245. With AGCUGUAGCACCAUCAACG against OR7G3 the figure was -1.26.

For UACUGUAUAGGAAACGAUC against ESPL1, the seed-corrected z-score was -0.0398.

Sequence UUCCUUGUUAGCACAGACC against GSR displayed a seed-corrected z-score of -0.669. In the case of UUUCUUAUUGUUGCGGCAG against SNRPD2, the seed-corrected z-score is -2.78. Turning to UUUUCCACAACCGUAGUCA against GOLGA8G, the seed-corrected z-score is 0.524.

Take UUCUCAGAAACUGCACGGC against SYNGR4: the seed-corrected z-score was 0.497. AUCAUAGCAACAGUGCUGC against IGFL1: the seed-corrected z-score is -2.6.

As for UUCGUUAGGUUUCCUUUCG against HIVEP2, the seed-corrected z-score was -0.393.

AUUUUGUCACUGGAAAGGC against OIP5 gave a seed-corrected z-score of 0.784. With UUGGUAUUAUAACAGAUCC against ELMOD1 the figure was -9; with AAAAGCUCACGGAGAAUCC against LINC01433, 1.28; with AUUCACACCAGUAUUAGUG against KIAA1456, 0.152. With AUUGUUAUAGAAGCGGUCU against SPA17 the figure was -0.602. Regarding UCAGGAUCAUGAGUAGGCG against DEPDC5, the seed-corrected z-score worked out at 1.12.

UUCCUUCUCAGGAUAGUGG against IYD returned a seed-corrected z-score of 0.306. With UGUAUAACCUGGCUCUCUG against FAM45BP the figure was -0.888; with UAAGUUGACAGGCUGUCCA against NXPH3, -2.06. With UUCCGACUCGCUGAAGUGC against RPS6KA4 the figure was 0.407; with UCGCUAUCCAUAUCAGAGG against GOLGA4, 1.24; with ACUAGAAUCAAUAAGGAUG against TMEM243, -0.708. With UCAGGUGCAAUCUGACUCU against PPP1R1C the figure was -2.4; with AAUGGAACAACAGCGGUCC against ZNF217, -0.315. As to UCUUCGUUGACCACACCAC against KCNIP1, the seed-corrected z-score was 0.284.

UAAAAUGUCUGACUCCUUG against CDKN1A: the seed-corrected z-score was -0.147. With AAACUUAGUAGAGUUGUCC against LOC342541 the figure was 0.528; with UACCAGUCAGGGUCUUCAC against UBC, -8.62; with AGUUUAGCUAUGACAAUGG against C2orf66, 0.917. Consider CUAUAGAUGAAGUAGGUGC against EDA, for which the seed-corrected z-score amounted to 1.41. With UCUCUAUCAGUUCUCUUGG against RBM20 the figure was -0.358; with UAAGCAUCUCACAAAAUCG against MITD1, -0.778; with UAUGUACAGAGACACCAGG against MC5R, -2.92. With UUUCAAUUUAGUUUGAUGA against LOC728147 the figure was 0.0773. With UGAUUUCUGACCUCCAUUC against TMEM43 the figure was 1.18; with AACUCCGUCAGUUCCUUCC against FAM167A, 0.463; with UUUCGGUUUCCACUUUUCC against NIPAL3, 0.547. UCUAUAUCUCCGUAAUUCC against TRRAP had a seed-corrected z-score of -2.5. With UAGCCUAUGGUACAAGUUC against ERVFRD-1 the figure was 0.353; with UUUCGUAUAGAGCUUCUCC against DNAJC5B, -0.0232; with UAUUGUAAGAAAACCCUUG against GNA13, 1.07. With UCAGUUGCUUAUGAUAGUC against CCDC73 the figure was -2.71. As to UUCGAGAAAAGCAGAAUCC against PRORSD1P, the seed-corrected z-score was -0.604. Turning to UAAGUUUAUAGUUGGGAAC against RPS25P6, the seed-corrected z-score was -0.0501. With UUUGCUAUCAGGGAACAUC against SPRR2B the figure was -0.452; with UAUCCCAAUACAAAGUACU against RCE1, -1.06. With UGAGGAGCGACAAUCUUCC against TFAP2C the figure was -0.276. For UGUAGGAACACUCAUCACC against KCNA4, the seed-corrected z-score was -2.42.

UCUGAGAUAACAGUUCCUG against LOC644681 yielded a seed-corrected z-score of -0.647. With UGAAUUUCCGGUGCUUGCC against PDGFB the figure was -0.605; with UUGUUAAUCUGGUCAAUUG against GRM8, 0.169; with UCAGCAUCAACAUAAUGCG against TAS2R40, -1.07.

UAAUGACAUAUCGACAUUU against MIDN: the seed-corrected z-score was -0.523. In turn, UGAGUUUCCACUUCCAGCC against UBQLN4 showed a seed-corrected z-score of -2.2. UGCAUCUUCUCUUAUGUGC against C16orf90: the seed-corrected z-score came out at -1.02. Consider UUGCCGUAUAGGUAGUUUG against NPTX2, for which the seed-corrected z-score is -0.552. With AACUCUAUCUUGUAAAGGC against ZKSCAN3 the figure was 0.0258; with AAAAUGAGAACGUAAAGUC against VN1R5, -0.139; with ACAGUUGCCCUUGUCCUGG against LOC440292, -3.34. With UAAGAUAUUUGUCCAACAG against YWHAB the figure was 0.25; with AUAGACAUCUGAUCCGUUC against PGK1, -0.0528. UAUUAUUAAAGUGAGAUGG against SNCA gave a seed-corrected z-score of 0.375. With AAACUACCCAAUUGUAAUC against OR9A4 the figure was 0.66. In the case of AGAGUUGUUGUCAUCUUCC against CACNA1S, the seed-corrected z-score was -0.313. The sequence UACACUAGCAUUGCACUCC against ARHGEF19 displayed a seed-corrected z-score of 0.989. With UAUUCGUACUCAAACGUGC against SFPQ the figure was -2.1. The sequence UUGGUCAUAGAGGUCGUCC against LSR gave a seed-corrected z-score of -1.71. With UUCGUUAUCUAUUUCCACC against CASC5 the figure was -1.38; with UUUUUCUGAACUCUCGUCU against C1orf174, -1.93; with UUCAUGUCCACGUUGACCA against PLCD3, -0.387. Turning to AUCUUCAAUACUUGAAUCU against LINC00467, the seed-corrected z-score was -0.368.

In turn, AAUCUUCGUAAGACUAUCC against C9orf50 showed a seed-corrected z-score of -2.07. With UUAGCUUCAACGGUGUUAC against E2F8 the figure was -1.58; with UUCUCGAUGCGGUCCAUCC against RILPL1, 1.36. With UUUGUAAGCUCUGUCAUCC against FAM13B the figure was -0.0737.

(Values after PubChem BioAssay AID1159506 (National Center for Advancing Translational Sciences (NCATS), 2015).)
